Structures are written as SMILES.

The test system of the assay is Plasmodium falciparum. Nature of the assay: GSK_TCMDC: Inhibition of Plasmodium falciparum 3D7 in whole red blood cells, using parasite LDH activity as an index of growth. Test compounds present at 2uM. Type of assay: functional.
The Inhibition is the relative decrease from the control value, in per cent. Regarding `CCn1ccc2c(N3CCCCS3(=O)=O)cc(C(=O)N[C@@H](Cc3ccccc3)[C@H](O)CNC3CCCCC3)cc21`, the Inhibition turned out to be 98%.

On to `Cn1c(NC(=O)c2ccc(CNC(=O)c3ccc(O)c(-c4ccc(Cl)c(Cl)c4)c3)cc2)nc2ccccc21`, for which the Inhibition amounted to 94%.

For `O=C(NCc1ccc2c(c1)OCO2)c1nn(CCN2CCC(N3CCCC3)CC2)cc1-c1ccc(Cl)c(Cl)c1`, the Inhibition was 94%.

In the case of `O=C(NC1CC1)c1cnc(N2CCN(Cc3ccc(Cl)cc3)CC2)c(Cl)c1.O=C(O)C(F)(F)F`, the Inhibition came out at 93%.

As for `CCOC(=O)NC1=NC(=N)N(OCc2ccc(Cl)c(Cl)c2)C(C)(C)N1`, the Inhibition came to 96%.

On to `CC1CCN(C(=O)[C@H](Cc2c[nH]c3ccccc23)NS(=O)(=O)c2ccc(Cl)cc2)CC1`, for which the Inhibition is 100%.

On to `O=C(O)C1Cc2c([nH]c3ccccc23)C(c2ccc(Cl)cc2Cl)N1` (stereo unspecified), for which the Inhibition worked out at 91%.

`N#Cc1cnc2cc(-c3cnc(CNCCN4CCOCC4)s3)ccc2c1Nc1ccc(Oc2ccccc2)cc1` yielded an Inhibition of 97%.

Take `CC[C@H](NC(=O)c1c(N)c(-c2sccc2Cl)nc2ccccc12)c1ccccc1`: the Inhibition is reported as 99%.

`O=C(CC1SC(N2N=C(c3cccs3)CC2c2ccccc2)=NC1=O)Nc1ccccc1F` (stereo unspecified) came in with an Inhibition of 87%.

The compound `CN1CCCC1CCNc1ncc2c(-c3ccc(NC(=O)Nc4cc(C(F)(F)F)ccc4F)cc3)nn(C)c2n1.O=C(O)C(F)(F)F` (stereo unspecified) registered an Inhibition of 96%.

These data come from ChEMBL document CHEMBL1157539, “Thousands of chemical starting points for antimalarial lead identification” (Nature, 2010).
